Reference: PubChem BioAssay AID1851 (National Center for Advancing Translational Sciences (NCATS), 2009)
The campaign covered roughly 16,000 compounds. About 2,600 (16%) were called active. Not shown: some 20% with an inconclusive outcome. The sample as a whole holds a higher share of actives than the screen did. Values without a mark were called inactive. Calls come from the whole dose curve; as a rule, active = well fitted curve in the direction sought with a large enough effect; inconclusive = small, poorly fitted or top-dose-only effect, or effect the other way; inactive = no such curve, though single readings can be large or run the other way.

target: Cytochrome P450 2D6 (Homo sapiens) (UniProt P10635); assay: Cytochrome panel assay with activity outcomes; settings: recombinant CYP, pro-luciferin dealkylation, luminescence, p450-cyp2d6; series mostly up to 57.1 µM
Sequence (P10635 whole entry, looked up): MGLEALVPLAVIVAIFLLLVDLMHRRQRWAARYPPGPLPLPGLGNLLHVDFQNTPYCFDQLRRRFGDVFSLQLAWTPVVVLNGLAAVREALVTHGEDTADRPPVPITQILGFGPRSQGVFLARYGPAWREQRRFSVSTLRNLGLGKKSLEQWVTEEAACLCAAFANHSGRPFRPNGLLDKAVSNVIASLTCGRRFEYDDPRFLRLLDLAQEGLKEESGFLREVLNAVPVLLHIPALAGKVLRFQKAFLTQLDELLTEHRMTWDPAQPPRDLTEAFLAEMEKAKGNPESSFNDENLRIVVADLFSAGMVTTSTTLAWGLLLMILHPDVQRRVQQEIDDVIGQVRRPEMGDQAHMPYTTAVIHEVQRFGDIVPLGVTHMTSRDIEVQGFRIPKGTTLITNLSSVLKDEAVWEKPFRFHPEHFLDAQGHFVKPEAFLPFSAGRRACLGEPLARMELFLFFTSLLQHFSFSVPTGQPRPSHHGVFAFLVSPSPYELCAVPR
% is set by controls: 0 for no effect and ±100 for the full control effect.

Row | SMILES | AC50 | activity, negative = inhibition
1 | NC(=O)c1ccc(-c2nc(-c3ccc4c(c3)OCO4)c(-c3ccccn3)[nH]2)cc1 | 12.6 µM (active) | –
2 | CCOC(=O)N1CCC(NC(=O)CCc2nc(C3=CCN(C)CC3)no2)CC1 | inactive | –
3 | CCNC[C@H](O)c1cccc(O)c1 | inactive | –
4 | C[C@@H]1O[C@H](O[C@@H]2CC[C@@]3(C=O)[C@H]4CC[C@@]5(C)[C@@H](C6=CC(=O)OC6)CC[C@@]5(O)[C@@H]4CC[C@]3(O)C2)C[C@H](O)[C@@H]1O | – | 5.25% [at 25.6 µM]
5 | CC(C)C[C@H](NP(=O)(O)O[C@@H]1O[C@@H](C)[C@@H](O)[C@@H](O)[C@H]1O)C(=O)N[C@@H](Cc1c[nH]c2ccccc12)C(=O)O | inactive | –
6 | COc1cc2c(cc1OC)[C@]13CC[N@+]4(C)CC5=CCO[C@H]6CC(=O)N2[C@@H]1[C@@H]6[C@@H]5C[C@]34O | – | -2.44% [at 11.4 µM]
7 | O=c1c(O)c(-c2ccc(O)c(O)c2)oc2cc(O)cc(O)c12 | inactive | –
8 | CCOC(=O)C1=C(C)OC(N)=C(C#N)C12C(=O)N(C)c1ccccc12 (centres undefined) | inactive | –
9 | NCc1cc(=O)[nH]o1 | inactive | –
10 | CC1=C(CC[C@H](C)CO)O[C@@H]2C[C@@H]3[C@H]4CC[C@H]5C[C@@H](O)CC[C@]5(C)[C@@H]4CC(=O)[C@@]3(C)[C@@H]12 | – | -3.67% [at 11.4 µM]
11 | Cc1cc(NC(=O)CCC(=O)N2CCC3(CC2)OCCO3)no1 | inactive | –
12 | CC(=O)[C@@H]1CC[C@H]2[C@H]3CC[C@H]4C[C@@H](O)CC[C@]4(C)[C@@H]3CC[C@]12C | inactive | –
13 | CCN1C[C@]2(C)CC[C@H](OC)[C@@]34[C@@H]2[C@H](OC(C)=O)[C@]2(OCO[C@@]25C[C@@H](OC)[C@@H]2C[C@@]3(O)[C@H]5[C@@H]2OC)[C@H]14 | inactive | –
14 | CN(C(=O)Cc1ccccc1)[C@H](CN1CCCC1)c1ccccc1 | 3.16 µM (active) | –
15 | CCCCC/C=C\C/C=C\C/C=C\C/C=C\CCCC(=O)NCC(=O)O | inactive | –
16 | Clc1ccc([C@@H](OCCN2CCCCC2)c2ccccc2)cc1 | 0.0158 µM (active) | –
17 | C=C(C)[C@H]1CC[C@]2(CO)CC[C@]3(C)[C@@H](CC[C@H]4[C@@]5(C)CC[C@@H](O)C(C)(C)[C@@H]5CC[C@@]43C)[C@H]12 | inactive | –
18 | O=C(CCCN1CCC2(CC1)C(=O)N(Cc1cccc(F)c1)CN2c1ccccc1)c1ccc(F)cc1 | 3.16 µM (active) | –
19 | NCCc1c[nH]c2ccc(C(N)=O)cc12 | inactive | –
20 | NC(=O)c1cc(N2CC2)c([N+](=O)[O-])cc1[N+](=O)[O-] | inactive | –
21 | CC(C)C12CN3CC(C(C)C)(CN(C1)C3c1cccnc1)C2=O (centres undefined) | inactive | –
22 | C[C@H](Br)C(=O)c1ccc2cc(Br)c3ccccc3c2c1 | – | 8.29% [at 11.4 µM]
23 | CP(=O)(O)CCCN | inactive | –

Row | SMILES | AC50 | activity, negative = inhibition
24 | CCC12C=CCN3CCC4(c5cc(Br)c(OC)cc5N(C)C4C(O)(C(=O)OC)C1OC(C)=O)C32 (centres undefined) | 2.51 µM (active) | –
25 | NCC1(CC(=O)O)CCCCC1 | inactive | –
26 | C/C(=C\c1ccc(N(C)C)cc1)[N+](=O)[O-] | inactive | –
27 | N#Cc1ccc(CN2CC[C@@]3(CCCNC3)C2)cc1 | inactive | –
28 | C=CCO[C@@H](Cn1ccnc1)c1ccc(Cl)cc1Cl | 5.01 µM (active) | –
29 | NN=C(N)N | inactive | –
30 | COC(=O)Nc1nc2ccc(C(=O)c3cccs3)cc2[nH]1 | inactive | –
31 | C/C(=N\OC(=O)NC(C)C)c1sc(-c2ccc(Cl)cc2)nc1C | inactive | –
32 | C=C1C(O)(c2ccccc2)C2CC[N+]1(C)CC2 (centres undefined) | inactive | –
33 | Cc1ccccc1-n1c(O)c(C=Nc2ccc(N(C)C)cc2)c(=O)[nH]c1=O | inactive | –
34 | CN1C(=O)CCS(=O)(=O)[C@H]1c1ccc(Cl)cc1 | inactive | –
35 | CN1[C@@H]2CC[C@H]1CC(NC(=O)c1nn(C)c3ccccc13)C2 (some centres undefined) | inactive | –
36 | CC[N@+]1(C)CCC[C@@H](OC(=O)C(O)(c2ccccc2)c2ccccc2)C1 | 5.01 µM (active) | –
37 | O=C(O)[C@H]1C[C@@H]1[C@H](NP(=O)(c1ccccc1)c1ccccc1)c1ccccc1 | inactive | –
38 | CCOc1ccc(C2C(C#N)=C(N)Oc3c2c(=O)oc2ccccc32)cc1 (centres undefined) | inactive | –
39 | Cc1ccc(N(C)C(=O)Oc2cccc3ccc(C)nc23)cc1 | inactive | –
40 | C[C@@]12CC[C@H]3[C@@H](CCC4=CC(=O)CC[C@]43C)[C@H]1CC[C@H]2C(=O)CO | inactive | –
41 | O=C(Cn1ncc2ccsc2c1=O)N1CCC2(CC1)OCCO2 | inactive | –
42 | CN(C)CCCNc1c2c(nc3ccc(Cl)cc13)CCCC2 | – | 9.14% [at 11.4 µM]
43 | c1ccc2c(c1)-c1ccccc1C2N1CC2CCC(CC2)C1 | 3.98 µM (active) | –
44 | Cc1ccc(-c2nc3ccccc3c(=O)n2-c2ncccc2C)cc1 | inactive | –
45 | CCCN[C@@H]1CCc2c(OC)cccc2[C@@H]1C | 0.251 µM (active) | –
46 | CCCCN1C(=O)C(C2c3ccccc3C(=O)N2Cc2ccccc2)C(=O)NC1=S (centres undefined) | inactive | –

Row | SMILES | AC50 | activity, negative = inhibition
47 | CC[C@H](CO)NC(=O)[C@@H]1C=C2c3cccc4c3c(cn4C)C[C@@H]2N(C)C1 | 39.8 µM (active) | –
48 | COC(=O)C1=CCCN(C)C1 | inactive | –
49 | CC(C)(c1ccc(OC[C@@H]2CO2)cc1)c1ccc(OC[C@H]2CO2)cc1 | inactive | –
50 | CC[C@@]1(O)C(=O)OCc2c1cc1n(c2=O)Cc2cc3ccccc3nc2-1 | inactive | –
51 | Nc1nc(N)c(N=Nc2ccc([As](=O)(O)O)cc2)c(=O)[nH]1 | – | 13.1% [at 11.4 µM]
52 | C[C@@H](Cc1ccccc1)NCCC(c1ccccc1)c1ccccc1 | 0.01 µM (active) | –
53 | CC[C@@H](CO)Nc1nc(NCc2ccccc2)c2ncn(C(C)C)c2n1 | 31.6 µM (active) | –
54 | N[C@@H]1C=CC=C(C(=O)O)C1 | inactive | –
55 | C=CCn1c(O)c(C(C)=NCCCN2CCOCC2)c(=O)[nH]c1=O | inactive | –
56 | N[C@@H](Cn1oc(=O)[nH]c1=O)C(=O)O | inactive | –
57 | COC(=O)NC/C=C\c1nc(CC/C=C\C(=O)O[C@H]2C[C@H]3CC(=O)O[C@@H](/C=C\CC(C)C)C[C@@H]4CC[C@H](C)[C@H](C[C@@H](OC)C[C@H](C2)O3)O4)co1 | – | -6.57% [at 11.4 µM]
58 | Cc1ccc2c(c1)C1CN(C)CCC1N2C(=O)Nc1cccc(Cl)c1 (centres undefined) | 1 µM (active) | –
59 | NC(=NCc1ccc(Cl)cc1)SCCCc1cnc[nH]1 | 12.6 µM (active) | –
60 | CC[C@H]1CN2CC[C@@H]1C[C@H]2[C@@H](O)c1ccnc2ccc(OC)cc12 | 3.16 µM (active) | –
61 | C[C@@]12CCC(=O)C=C1C=C[C@H]1[C@H]3CC[C@](O)(CCC(=O)O)[C@]3(C)CC[C@@H]12 | – | 2.47% [at 25.6 µM]
62 | COC(=O)C1(C)C=C2C(=C(C)C(=O)C2C)CN1 (centres undefined) | inactive | –
63 | O=c1c(O)c(-c2cc(O)c(O)c(O)c2)oc2cc(O)cc(O)c12 | inactive | –
64 | CN1C(=O)CCS(=O)(=O)[C@@H]1c1ccc(Cl)cc1 | – | 2.18% [at 25.6 µM]
65 | C[C@@H](COc1ccccc1)N(CCCl)Cc1ccccc1 | 1.58 µM (active) | –
66 | CC(C)[C@@H]1CN[C@H](C(=O)O)[C@@H]1CC(=O)O | inactive | –
67 | COc1ccc2c3c([nH]c2c1)C(C)=NCC3 | 3.98 µM (active) | –
68 | O=C(Oc1ccccc1)N1CCC2(CCCN(Cc3nccs3)C2)CC1 | 5.01 µM (active) | –
69 | CS(=O)c1ccc(-c2nc(-c3ccc(F)cc3)c(-c3ccncc3)[nH]2)cc1 (centres undefined) | inactive | –

Row | SMILES | AC50 | activity, negative = inhibition
70 | Nc1nc(N)c(N=Nc2ccc([As](=O)(O)O)c(O)c2)c(N)n1 | – | 12.7% [at 11.4 µM]
71 | C[N+](C)(C)CCCCCCCCCC[N+](C)(C)C | inactive | –
72 | CC(C)(C)C(=O)CP(=O)(O)O | – | -2.59% [at 11.4 µM]
73 | CCC(=O)O[C@H]1CC[C@H]2[C@@H]3CCC4=CC(=O)CC[C@]4(C)[C@H]3CC[C@]12C | inactive | –
74 | Cc1ccc2c(c1)N(CCC(=O)N1CCC3(CC1)OCCO3)C(=O)C(C)O2 (centres undefined) | inactive | –
75 | CC(C)C[C@H]1C(=O)N2CCC[C@@H]2[C@@]2(O)O[C@](NC(=O)[C@@H]3C=C4c5cccc6[nH]cc(c56)C[C@@H]4N(C)C3)(C(C)C)C(=O)N12 | – | -5.32% [at 25.6 µM]
76 | C1CCc2nnnn2CC1 | inactive | –
77 | Cc1cc(C)cc(NC(=S)NC2CC3CCC(C2)N3Cc2ccco2)c1 (centres undefined) | 17.8 µM (active) | –
78 | N#CCCN | inactive | –
79 | CC1=NN(c2ccc(S(=O)(=O)O)cc2C)C(=[OH+])[C@H]1N=Nc1cc(S(=O)(=O)O)ccc1C(=O)O.O.[Cr] | – | -4.46% [at 11.4 µM]
80 | CCN1C[C@@]2(COC)CC[C@H](O)[C@@]34[C@@H]2C[C@@H]([C@@H]13)[C@]1(O)C[C@@H](OC)C2C[C@H]4[C@H]1[C@H]2OC(C)=O | inactive | –
81 | CC[C@@H]1[C@@H]2C[C@H]3[C@H]4N(C)c5ccccc5[C@@]45C[C@@H]([C@@H]2[C@@H]5O)N3[C@H]1O | 3.98 µM (active) | –
82 | COc1ccc(C(=O)NC2CC3CCCC(C2)N3CC(C)C)cc1OC (centres undefined) | 4.47 µM (active) | –
83 | C=Cn1ccnc1P(=S)(c1nccn1C=C)C1CCCCC1 | inactive | –
84 | c1ccc2nc(N3CCNCC3)ccc2c1 | inactive | –
85 | N#C/C(=C\c1ccc(O)c(O)c1)C(=O)NCCCNC(=O)/C(C#N)=C/c1ccc(O)c(O)c1 | inactive | –
86 | O[C@@H]1[C@H](O)[C@H]2[C@@H](O)CCN2C[C@@H]1O | inactive | –
87 | COc1ccc(OC)c([C@H](O)[C@H](C)N)c1 | inactive | –
88 | c1ccc(C[C@@H](c2ccccc2)N2CCCCC2)cc1 | 2 µM (active) | –
89 | C[C@H](N)[C@@H](O)c1ccccc1 | inactive | –
